Results as given in PubChem BioAssay AID504332 (National Center for Advancing Translational Sciences (NCATS), 2011).
The campaign covered roughly 350,000 compounds. About 31,000 (8.9%) were called active. Roughly 15% stayed inconclusive and do not appear here. The entries come from a sample that favours actives as a whole. Unmarked numbers belong to inactive results. Calls follow the shape of the dose curve; as a rule, active = well fitted inhibition curve with a large enough effect; inconclusive = small, poorly fitted or top-dose-only effect; inactive = no such curve, though single readings can be large or run the other way.

Target: Histone-lysine N-methyltransferase EHMT2 (Homo sapiens) (UniProt Q96KQ7)
Test: qHTS Assay for Inhibitors of Histone Lysine Methyltransferase G9a; also: nearly all actives have a fitted effect of over 75% in size
Details: G9a H3K9 monomethylation, AlphaScreen, 2 h; series mostly up to 59 µM; activity, negative = inhibition: at the top concentration
In short: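 Quantitative HTS format: methyltransferase activity on a biotin-tagged H3K9 peptide is measured by AlphaScreen, using a rabbit anti-monomethyl-H3K9 antibody with streptavidin donor and anti-IgG acceptor beads. Final levels are 20 nM enzyme, 500 nM peptide, 20 uM SAM; 2 h RT.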
% is scaled to controls: 0 for no effect and ±100 for the full control effect; potency is read from the fitted curve at half-maximal effect.

Chain of Histone-lysine N-methyltransferase EHMT2 (Homo sapiens) (Q96KQ7 913-1193 limits assumed): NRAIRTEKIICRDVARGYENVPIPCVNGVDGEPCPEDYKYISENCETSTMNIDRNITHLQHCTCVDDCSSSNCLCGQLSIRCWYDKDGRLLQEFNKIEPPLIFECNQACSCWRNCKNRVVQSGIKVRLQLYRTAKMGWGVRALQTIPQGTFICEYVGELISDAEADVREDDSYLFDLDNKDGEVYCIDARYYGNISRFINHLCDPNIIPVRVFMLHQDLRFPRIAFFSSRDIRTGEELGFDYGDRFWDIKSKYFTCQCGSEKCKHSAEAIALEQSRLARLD

| SMILES | activity, negative = inhibition | Potency |
| --- | --- | --- |
| O=C(COC(=O)Cn1cnc2ccccc2c1=O)NCC12CC3CC(CC(C3)C1)C2 | 12.2% |  |
| O=C(Cc1ccccc1)NNC(=O)C1CCN(c2ncccn2)CC1 | 2.95% [at 102 µM] |  |
| Cc1ccc(OCCNC(=O)CNC(=O)c2ccc(C)c(C)c2)cc1 | 24.7% [at 2.33 µM] |  |
| COc1ccc(C(=O)CC(=O)c2ccc(C)cc2)c(O)c1 | 28.4% [at 102 µM] |  |
| CC(C)Oc1ccc(S(=O)(=O)N2CCOCC2)cc1NC(=O)C1CSC2(C)CCC(=O)N12 (configuration not stated) |  | 44.7 µM (active) |
| COc1cc2c(=O)c(S(=O)(=O)c3ccc(C(C)C)cc3)cn(Cc3ccccc3C)c2cc1OC | -33.9% |  |
| Cc1ccc2cc(C#N)c(NCCNC(=S)NCCCN3CCOCC3)nc2c1 |  | 39.8 µM (active) |
| O=C(NCCCc1ccccc1)C1CCC(=O)N(CCc2ccc(Cl)cc2)C1 (configuration not stated) | -2.97% [at 12.7 µM] |  |
| CN1C(=O)C(CC(=O)Nc2ccccc2)S/C1=N/c1nccs1 (configuration not stated) | 19.4% [at 102 µM] |  |
| Cc1cc(NC(=O)c2ccccc2C)no1 | -11.2% [at 102 µM] |  |
| O=C(NCC(c1cccnc1)N1CCc2ccccc21)c1cccc(C(F)(F)F)c1 (configuration not stated) | 3.9% |  |
| O=C(NCc1cccc(Cl)c1)C1CCN(c2nnc(N3CCCC3=O)s2)CC1 | 36.7% [at 102 µM] |  |
| COc1ccccc1CNCc1ccc(C(=O)O)s1 | -1.62% |  |
| O=C(NC1CCN(Cc2ccccc2)CC1)c1ccc(Cn2c(=O)c3ccccc3n(Cc3cccc(F)c3)c2=O)cc1 | 5.83% |  |
| CC(NC(=O)c1ccccc1SCC(=O)N1CCCC1)c1ccccc1 (configuration not stated) | -21.2% [at 102 µM] |  |
| Cc1ccc(S(=O)(=O)N2CCCCC2)cc1C(=O)N(C)CC(=O)Nc1cccc(F)c1 | -21.7% [at 102 µM] |  |
| CC1(C)CC(=O)C=C(c2cccc3c2Oc2ccccc2S3)C1 | -4.23% [at 0.501 µM] |  |
| COc1ccc(N2CCN(Cc3nnc(-c4ccccc4)o3)CC2)cc1 |  | 35.5 µM (active) |
| O=C(O)c1ccccc1-c1ccccc1C(=O)Nc1ccccc1Br | 36.7% [at 102 µM] |  |
| Cc1cccc(N=C2SC(C)CN2C(=O)CN2C(=O)NC3(CCCC3)C2=O)c1 (configuration not stated) | -1.2% [at 0.501 µM] |  |
| C=CCNC(=S)NNC(=O)c1ccc(Br)o1 | 7.59% [at 102 µM] |  |
| CCCCNc1ccc(-c2nc(-c3ccncc3)no2)cc1[N+](=O)[O-] | -26.7% |  |
| COc1ccc(Cc2nnc(SCC(=O)Nc3ccc(C)c(Cl)c3)[nH]c2=O)cc1 | -0.286% [at 102 µM] |  |
| CN(C)CCCN(C(=O)c1ccc(S(=O)(=O)N2CCCCCC2)cc1)c1nc2cc3c(cc2s1)OCCO3 |  | 44.7 µM (active) |
| CCN1CCN(C2CCCCC2NS(=O)(=O)c2ccc(Cl)cc2)CC1 (configuration not stated) | -0.698% [at 102 µM] |  |

| SMILES | activity, negative = inhibition | Potency |
| --- | --- | --- |
| Cc1ccc(NNC(=O)C2CCC2)cc1C |  | 11.2 µM (active) |
| COc1ccc(OCc2nnc3n2N=C(c2ccccc2)C(CC(=O)O)S3)cc1 (configuration not stated) |  | 1.58 µM (active) |
| O=C(CNCc1cccs1)Nc1cc(S(=O)(=O)N2CCCC2)ccc1Cl | -123% |  |
| O=C(COC(=O)c1ccccc1SCC(=O)N1CCCC1)Nc1ccccc1OC(F)F | 13.9% [at 0.501 µM] |  |
| COc1cccc(NC(=O)CN(C)C(=O)Cc2ccc(Cl)cc2Cl)c1 | 1.78% [at 102 µM] |  |
| CCCn1c2ccccc2c2cnn(CC(=O)NCCCOC(C)C)c(=O)c21 | -12.1% |  |
| S=C(Cc1ccc(Cl)cc1)N1CCOCC1 |  | 14.1 µM (active) |
| Cc1ccccc1NC(=O)Cn1c(=O)n(CC2CCC(C(=O)NCCc3ccccc3)CC2)c(=O)c2ccccc21 (configuration not stated) | 6.89% |  |
| COc1cccc(-n2nc(C(=O)N3CCN(Cc4ccccc4)CC3)c3ccccc3c2=O)c1 | -35.7% [at 102 µM] |  |
| CCN(CC)CCCNC(=O)c1c(O)c2cc(F)cc3c2n(c1=O)C(C)CC3 (configuration not stated) | -70% [at 102 µM] |  |
| CC(C)(C)c1ccc(C(=O)NCC(c2ccc(Cl)cc2)N2CCOCC2)cc1 (configuration not stated) | -35.7% |  |
| O=C(CSc1ccccc1)Nc1cccc(S(=O)(=O)N2CCOCC2)c1 | 7.75% [at 12.7 µM] |  |
| Cc1cc(=O)[nH]c(SCC(=O)Nc2ccc(Br)cc2)n1 | 10.1% [at 12.7 µM] |  |
| O=C(CCS(=O)(=O)c1ccccc1)NC1CCCC1 | -7.56% [at 102 µM] |  |
| Cc1ccc(OCCSc2nc(-c3cccs3)nc3cc(=O)[nH]n23)cc1Cl | 13% |  |
| O=C(CCC(=O)c1ccccc1)NCc1cccc(C(F)(F)F)c1 | 17.7% |  |
| Cc1ccc(OCC(=O)Nc2ccc(S(=O)(=O)Nc3ccccn3)cc2)cc1 | -2.38% [at 102 µM] |  |
| CCN(CCCNC(=O)c1cc(Nc2ccc(OC)cc2)nc2ccccc12)c1cccc(C)c1 | -28.7% |  |
| Cc1ccc(C(C)C)cc1OCC(=O)Nc1ccccc1N1CCCC1 |  | 79.4 µM (active) |
| CCSc1nnc(NC(=O)c2cc(=O)c3cc(C)c(C)cc3o2)s1 | -6.05% |  |
| Cc1nc2ccc(NC(=O)C3CCCCC3)cc2s1 | 8.28% [at 12.7 µM] |  |
| Cc1ccc(S(=O)(=O)CCC(=O)OCC(=O)NCCc2ccc(S(N)(=O)=O)cc2)cc1 | 1.87% [at 12.7 µM] |  |
| CCOC(=O)c1[nH]c2ccc(OC)cc2c1NC(=O)CCN1CCN(Cc2ccccc2)CC1 | -13.9% [at 2.33 µM] |  |
| CCC(=O)N1CCc2cc(CNS(=O)(=O)c3ccc(Br)s3)ccc21 | 1.92% |  |
| COc1ccc(CCn2c(-c3ccco3)nc3nc4ccccc4nc32)cc1OC | -36.8% [at 12.7 µM] |  |

| SMILES | activity, negative = inhibition | Potency |
| --- | --- | --- |
| OCCNc1nc(Nc2ccc(Cl)c(Cl)c2)nc2ccccc12 |  | 50.1 µM (active) |
| COc1ccc(N(C)C(=O)C2CCN(S(=O)(=O)c3cc(Br)cc4c3N(C(C)=O)CC4)CC2)cc1 | 8.09% |  |
| CS(=O)(=O)c1ccc(-c2nnn(CC(=O)Nc3ccc4c(c3)OCCO4)n2)cc1 | -35.3% [at 102 µM] |  |
| COc1c(Cl)cc(Cl)cc1C(=O)Nc1cccc2cccnc12 | 56.1% |  |
| O=C(O)c1cccc(S(=O)(=O)Nc2ccc(O)cc2Sc2nc3ccccc3s2)c1 |  | 7.94 µM (active) |
| CCCCNC(=O)CCNC(=O)c1ccc(C(C)(C)C)cc1 | -0.948% [at 102 µM] |  |
| Cc1c(NC(=O)Nc2ccccc2)cccc1[N+](=O)[O-] | 15.3% [at 102 µM] |  |
| CCOC(=O)c1c(C)[nH]c(C)c1S(=O)(=O)N1CCCC(C(=O)NCc2ccccc2Cl)C1 (configuration not stated) | -29.4% |  |
| COC(=O)c1ccc(NCC(=O)N2CCCCCC2)cc1 | 55% [at 102 µM] |  |
| Cc1cccc(N2CC(C(=O)Nc3ccccc3N3CCCC3)CC2=O)c1C (configuration not stated) |  | 70.8 µM (active) |
| Cc1cccn2c(=O)c(C(=O)NC(C)c3ccccc3)cnc12 (configuration not stated) | 15.6% |  |
| COc1ccccc1N(C)S(=O)(=O)c1ccc(Cl)c(C(=O)Nc2ccncc2)c1 | 9.32% |  |
| COc1ccc(C(=O)OCC(=O)N2CC(=O)Nc3ccccc32)cc1Br | -27.7% [at 102 µM] |  |
| COC(=O)c1oc2ccc(Br)cc2c1NC(C)=O | 3.67% |  |
| COc1ccc(CCN=C2SCC(=O)N2Cc2ccccc2)cc1OC | -8.24% [at 102 µM] |  |
| COC(=O)c1ccccc1OCC(=O)N1CCN(c2ccc(Cl)cc2)CC1 | 3.66% [at 12.7 µM] |  |
| COc1ccc2c(CC(=O)OCC(=O)Nc3ccccc3[N+](=O)[O-])coc2c1 |  | 11.2 µM (active) |
| Cc1ccc(CCNC(=O)c2ccc3c(c2)N(Cc2cc(C)ccc2C)C(=O)c2ccccc2S3=O)cc1 (configuration not stated) | -23.3% |  |
| Cc1cnc(CN(C)C(=O)CC2C(=O)NCCN2Cc2cccc(F)c2F)[nH]1 (configuration not stated) | -5.82% [at 102 µM] |  |
| Cc1ccc(COC(=O)CN2C(=O)NC3(CCCC3)C2=O)cc1 | -12.1% [at 12.7 µM] |  |
| COc1ccc(CN2C(=O)C(C)S/C2=N/N=C/c2ccco2)cc1 (configuration not stated) |  | 50.1 µM (active) |
| CN(C)S(=O)(=O)c1ccc(N2CCCC2=O)c([N+](=O)[O-])c1 | 20.3% |  |
| O=C(CSc1nc(-c2ccco2)cc(C(F)(F)F)n1)N1CCc2ccccc2C1 |  | 12.6 µM (active) |
| Cc1nn(Cc2ccccc2)c(C)c1CNC(=O)c1ccc(F)c(S(=O)(=O)N2CCOCC2)c1 | -14.2% [at 12.7 µM] |  |
| C/C(=N/NC(=O)c1ccc(Br)o1)c1ccc(C)o1 | 3.1% |  |

| SMILES | activity, negative = inhibition | Potency |
| --- | --- | --- |
| CC1CC(C)CN(c2ccc(S(=O)(=O)N3CCOCC3)cc2)C1 (configuration not stated) | -7.51% [at 12.7 µM] |  |
| COc1ccc(C(CNC(=O)c2ccc(NS(=O)(=O)c3ccc(F)c(C)c3)cc2)N(C)C)cc1 (configuration not stated) | -42.1% [at 102 µM] |  |
| CCOCCn1c(-c2ccccc2)nc2ccccc21 | 17.2% [at 102 µM] |  |
| CCOc1ccc(Nc2nc(Cc3nnc(SCC(=O)NC4CCCC4)n3C)cs2)cc1 |  | 28.2 µM (active) |
| CCOC(=O)c1ccc(NC(=O)CSc2nc3c([nH]c4ccccc43)c(=O)n2C)cc1 | 4.03% |  |
| NS(=O)(=O)c1ccc(CNC(=O)c2cccc(S(=O)(=O)N3CCc4ccccc43)c2)cc1 | 15.2% [at 2.33 µM] |  |
| O=C(COC(=O)c1ccccc1)Nc1cccc(S(=O)(=O)N2CCOCC2)c1 | 2.49% [at 102 µM] |  |
| COc1ccc(-c2nc(SCC(=O)N3CCCC3)n[nH]2)cc1 | 21.1% [at 102 µM] |  |
| O=C(Nc1ccc(Cl)c(Cl)c1)c1ccccc1NC(=O)C1CC=CCC1C(=O)O (configuration not stated) | -7.21% [at 102 µM] |  |
| CC(C)c1ccccc1OCC(O)CN(CC(O)COc1cccc2ccccc12)C(C)C (configuration not stated) | -40% [at 102 µM] |  |
| COc1ccc(-c2ccc(=O)n(CC(=O)Nc3ccc(Br)cc3F)n2)cc1 | 0.314% |  |
| S=C(c1ccc(-c2ccccc2)o1)N1CCCCC1 | -134% |  |
| COc1ccc(N(C(=O)c2cccnc2)S(=O)(=O)c2ccc(OC)c(OC)c2)cc1 | 13.8% [at 102 µM] |  |
| Cc1ccc2nc(S(=O)(=O)O)[nH]c2c1 |  | 89.1 µM (active) |
| Cc1cc(OCC(=O)N2CCN(c3ncccn3)CC2)ccc1Cl | 24.5% [at 102 µM] |  |
| Cc1c(CCNC(=O)c2ccc(C(F)(F)F)cc2)sc2nc(-c3ccc(F)cc3)nn12 | -4.14% |  |
| CCc1ccc(NS(=O)(=O)c2ccc3[nH]cc(C(=O)NCCc4cccc(C)c4)c(=O)c3c2)cc1 | -19.8% |  |
| CCSc1nsc(NC(=O)Nc2ccccc2OC)n1 | 27.7% [at 102 µM] |  |
| O=C(CC1C(=O)NCCN1CC(c1ccccc1)c1ccccc1)NCCc1cn[nH]c1 (configuration not stated) |  | 44.7 µM (active) |
| Cc1cc(C)cc(NC(=O)CCCc2nc(-c3ccccc3Cl)no2)c1 | 6.38% |  |
| NC(=O)c1c(Nc2nc3c(F)cccc3s2)sc2c1CCCC2 |  | 2.82 µM (active) |
| O=C(C1CC1)N1CCN=C1SCc1ccc(Cl)cc1 | 1.29% [at 102 µM] |  |
